Tests used:
Assay in all cases: DAPPL (digital affinity profiling via proximity ligation, sequencing); 10 mM Tris-HCl pH 7.5, 50 mM NaCl, 1 mM DTT, 4% glycerol, room temperature, 30 min; GST-TFs on glutathione beads, 16-mer random dsDNA library, 0.1% formaldehyde crosslink after washing; high values mean tight binding
Conditions in all cases: protein: recombinant; tags: N-terminal GST; dsDNA, one strand shown
[1] = target: T1, FEV (Homo sapiens, UniProt Q99581 1-238)
T1 sequence: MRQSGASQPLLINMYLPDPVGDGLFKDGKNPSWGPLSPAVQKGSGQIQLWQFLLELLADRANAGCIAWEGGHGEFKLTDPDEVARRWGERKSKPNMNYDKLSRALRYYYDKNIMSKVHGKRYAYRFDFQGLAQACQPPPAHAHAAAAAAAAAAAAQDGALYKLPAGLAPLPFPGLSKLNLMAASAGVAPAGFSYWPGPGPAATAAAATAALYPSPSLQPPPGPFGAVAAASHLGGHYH
Method in brief: (§1)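 GST fusions of human transcription factors were expressed in yeast and captured with glutathione beads. Once given DNA barcodes and pooled alongside a tag-only sample, they were incubated for 30 min at room temperature with 200 nmole of a random double-stranded 16-mer DNA library in Tris/NaCl/DTT/glycerol buffer, then washed, crosslinked (0.1% formaldehyde), proximity-ligated, PCR-amplified and sequenced on an Illumina NextSeq500. The binding signal of each hexamer is its read frequency for a factor divided by its frequency for the tag-only sample.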

[2] = target: ETV5 (Homo sapiens, UniProt P41161 1-510)
ETV5, sequence (P41161 whole entry): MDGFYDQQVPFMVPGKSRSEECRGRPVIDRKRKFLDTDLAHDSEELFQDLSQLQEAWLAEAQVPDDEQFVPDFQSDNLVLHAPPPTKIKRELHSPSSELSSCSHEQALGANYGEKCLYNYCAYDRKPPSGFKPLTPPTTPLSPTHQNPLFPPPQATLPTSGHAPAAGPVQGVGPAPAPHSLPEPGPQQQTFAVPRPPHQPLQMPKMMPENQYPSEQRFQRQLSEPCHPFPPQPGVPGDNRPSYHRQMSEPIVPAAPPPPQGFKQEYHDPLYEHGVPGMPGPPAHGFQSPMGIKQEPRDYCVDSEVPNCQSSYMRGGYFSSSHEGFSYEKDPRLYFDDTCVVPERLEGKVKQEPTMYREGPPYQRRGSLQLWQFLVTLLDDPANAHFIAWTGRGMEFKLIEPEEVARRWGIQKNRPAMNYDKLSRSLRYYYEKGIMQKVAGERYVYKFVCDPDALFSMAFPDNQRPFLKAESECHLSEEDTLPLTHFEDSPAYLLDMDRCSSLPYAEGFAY
Method in brief: as §1

[3] = target: T2, SPIC (Homo sapiens, UniProt Q8N5J4 1-248)
T2 sequence: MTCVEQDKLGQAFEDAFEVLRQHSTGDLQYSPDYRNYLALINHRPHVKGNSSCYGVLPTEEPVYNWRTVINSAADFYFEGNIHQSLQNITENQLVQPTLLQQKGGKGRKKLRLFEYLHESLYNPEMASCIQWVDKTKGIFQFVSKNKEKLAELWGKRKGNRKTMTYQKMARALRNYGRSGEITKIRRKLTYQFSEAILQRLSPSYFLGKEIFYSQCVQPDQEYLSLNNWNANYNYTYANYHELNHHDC
Method in brief: as §1

[4] = target: ELF4 (Homo sapiens, UniProt Q99607 1-663)
ELF4, sequence (Q99607 whole entry): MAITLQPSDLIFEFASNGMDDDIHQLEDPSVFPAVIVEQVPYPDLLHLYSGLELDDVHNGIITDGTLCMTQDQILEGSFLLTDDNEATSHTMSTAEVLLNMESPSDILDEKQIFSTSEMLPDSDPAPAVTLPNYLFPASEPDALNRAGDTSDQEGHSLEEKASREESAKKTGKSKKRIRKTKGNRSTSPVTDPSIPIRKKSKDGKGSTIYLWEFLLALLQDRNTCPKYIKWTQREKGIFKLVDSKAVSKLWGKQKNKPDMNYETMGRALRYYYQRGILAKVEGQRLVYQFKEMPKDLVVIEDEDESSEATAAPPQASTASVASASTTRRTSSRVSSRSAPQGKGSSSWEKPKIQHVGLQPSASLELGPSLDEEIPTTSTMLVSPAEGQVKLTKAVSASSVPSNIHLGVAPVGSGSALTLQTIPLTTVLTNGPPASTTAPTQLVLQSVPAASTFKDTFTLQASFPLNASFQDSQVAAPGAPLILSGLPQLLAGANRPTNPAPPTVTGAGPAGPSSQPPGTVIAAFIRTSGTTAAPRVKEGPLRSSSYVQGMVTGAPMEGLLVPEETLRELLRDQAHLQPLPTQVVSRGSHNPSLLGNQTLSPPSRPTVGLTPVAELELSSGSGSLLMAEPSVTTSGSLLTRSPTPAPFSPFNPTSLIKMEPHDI
Method in brief: as §1

[5] = target: T3, ELK4 (Homo sapiens, UniProt P28324-2 1-405)
T3 sequence: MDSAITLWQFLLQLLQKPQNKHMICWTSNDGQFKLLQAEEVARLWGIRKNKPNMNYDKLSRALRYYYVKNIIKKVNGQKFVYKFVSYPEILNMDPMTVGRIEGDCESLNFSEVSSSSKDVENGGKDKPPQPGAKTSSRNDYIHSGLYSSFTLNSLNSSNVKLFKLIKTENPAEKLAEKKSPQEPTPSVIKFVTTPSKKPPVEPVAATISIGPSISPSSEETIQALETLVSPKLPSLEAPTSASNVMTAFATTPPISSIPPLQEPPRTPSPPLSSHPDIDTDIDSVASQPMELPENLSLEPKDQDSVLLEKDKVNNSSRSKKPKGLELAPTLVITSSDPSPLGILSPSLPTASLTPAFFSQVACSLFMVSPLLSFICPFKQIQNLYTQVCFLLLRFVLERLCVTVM
Method in brief: as §1

[6] = target: T4, ETV2 (Homo sapiens, UniProt O00321 1-342)
T4 sequence: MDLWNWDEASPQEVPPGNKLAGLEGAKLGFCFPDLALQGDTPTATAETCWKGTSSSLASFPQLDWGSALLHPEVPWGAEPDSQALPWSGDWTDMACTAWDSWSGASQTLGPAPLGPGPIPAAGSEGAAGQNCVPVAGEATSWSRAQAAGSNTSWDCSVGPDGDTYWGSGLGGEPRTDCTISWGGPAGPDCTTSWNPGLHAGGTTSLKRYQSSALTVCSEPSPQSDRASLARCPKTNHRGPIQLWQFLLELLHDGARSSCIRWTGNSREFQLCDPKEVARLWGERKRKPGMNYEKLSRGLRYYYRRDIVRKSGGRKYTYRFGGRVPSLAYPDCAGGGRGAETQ
Method in brief: as §1

[7] = target: T5, ELF3 (Homo sapiens, UniProt P78545 1-371)
T5 sequence: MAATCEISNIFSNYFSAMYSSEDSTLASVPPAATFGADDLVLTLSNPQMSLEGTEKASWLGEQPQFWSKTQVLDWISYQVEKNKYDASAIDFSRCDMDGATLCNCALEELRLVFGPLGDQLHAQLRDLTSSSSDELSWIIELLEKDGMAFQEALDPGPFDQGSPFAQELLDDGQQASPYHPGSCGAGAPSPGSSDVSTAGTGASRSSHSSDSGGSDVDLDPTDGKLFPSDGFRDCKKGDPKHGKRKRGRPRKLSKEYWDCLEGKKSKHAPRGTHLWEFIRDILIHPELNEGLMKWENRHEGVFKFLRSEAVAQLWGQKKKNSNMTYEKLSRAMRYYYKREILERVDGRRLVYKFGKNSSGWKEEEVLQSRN
Method in brief: as §1

[8] = target: ETV1 (Homo sapiens, UniProt P50549 1-477)
ETV1, sequence (P50549 whole entry): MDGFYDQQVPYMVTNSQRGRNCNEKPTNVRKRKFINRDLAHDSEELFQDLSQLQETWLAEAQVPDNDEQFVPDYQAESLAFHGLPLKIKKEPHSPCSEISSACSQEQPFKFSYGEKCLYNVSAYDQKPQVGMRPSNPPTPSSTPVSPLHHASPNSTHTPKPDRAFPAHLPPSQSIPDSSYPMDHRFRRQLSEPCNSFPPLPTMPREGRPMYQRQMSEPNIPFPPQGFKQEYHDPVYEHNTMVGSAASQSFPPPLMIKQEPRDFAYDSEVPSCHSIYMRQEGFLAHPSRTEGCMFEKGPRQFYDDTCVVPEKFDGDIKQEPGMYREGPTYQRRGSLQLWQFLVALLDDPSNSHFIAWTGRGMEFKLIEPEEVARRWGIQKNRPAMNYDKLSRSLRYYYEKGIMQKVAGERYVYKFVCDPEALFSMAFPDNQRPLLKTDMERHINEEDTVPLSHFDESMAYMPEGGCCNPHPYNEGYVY
Method in brief: as §1

[9] = target: T6, ERF (Homo sapiens, UniProt P50548 1-548)
T6 sequence: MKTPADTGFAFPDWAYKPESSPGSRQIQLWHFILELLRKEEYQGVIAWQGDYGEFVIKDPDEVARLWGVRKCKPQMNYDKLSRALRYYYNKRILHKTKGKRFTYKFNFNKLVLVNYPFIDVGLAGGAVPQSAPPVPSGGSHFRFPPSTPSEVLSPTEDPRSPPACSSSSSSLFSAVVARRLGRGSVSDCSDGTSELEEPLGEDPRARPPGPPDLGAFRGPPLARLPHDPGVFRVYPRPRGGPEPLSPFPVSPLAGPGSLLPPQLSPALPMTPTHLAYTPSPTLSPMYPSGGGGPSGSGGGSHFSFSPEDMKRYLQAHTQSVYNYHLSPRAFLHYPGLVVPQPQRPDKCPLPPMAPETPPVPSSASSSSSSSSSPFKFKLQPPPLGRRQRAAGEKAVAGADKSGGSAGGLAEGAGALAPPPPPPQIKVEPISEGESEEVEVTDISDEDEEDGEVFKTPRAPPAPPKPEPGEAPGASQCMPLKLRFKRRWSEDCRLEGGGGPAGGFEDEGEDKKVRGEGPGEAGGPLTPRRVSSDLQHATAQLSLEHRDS
Method in brief: as §1

[10] = target: T7, ETV3L (Homo sapiens, UniProt Q6ZN32 1-361)
T7 sequence: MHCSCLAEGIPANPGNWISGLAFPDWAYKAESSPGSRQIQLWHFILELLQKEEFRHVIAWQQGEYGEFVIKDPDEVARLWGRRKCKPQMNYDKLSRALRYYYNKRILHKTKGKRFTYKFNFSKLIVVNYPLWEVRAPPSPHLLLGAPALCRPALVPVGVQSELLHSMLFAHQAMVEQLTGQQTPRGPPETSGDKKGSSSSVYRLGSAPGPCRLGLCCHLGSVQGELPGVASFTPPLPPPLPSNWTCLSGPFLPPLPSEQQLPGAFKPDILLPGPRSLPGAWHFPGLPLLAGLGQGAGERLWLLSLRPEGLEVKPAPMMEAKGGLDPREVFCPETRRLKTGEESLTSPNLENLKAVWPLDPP
Method in brief: as §1

[11] = target: T8, ETS2 (Homo sapiens, UniProt P15036 1-469)
T8 sequence: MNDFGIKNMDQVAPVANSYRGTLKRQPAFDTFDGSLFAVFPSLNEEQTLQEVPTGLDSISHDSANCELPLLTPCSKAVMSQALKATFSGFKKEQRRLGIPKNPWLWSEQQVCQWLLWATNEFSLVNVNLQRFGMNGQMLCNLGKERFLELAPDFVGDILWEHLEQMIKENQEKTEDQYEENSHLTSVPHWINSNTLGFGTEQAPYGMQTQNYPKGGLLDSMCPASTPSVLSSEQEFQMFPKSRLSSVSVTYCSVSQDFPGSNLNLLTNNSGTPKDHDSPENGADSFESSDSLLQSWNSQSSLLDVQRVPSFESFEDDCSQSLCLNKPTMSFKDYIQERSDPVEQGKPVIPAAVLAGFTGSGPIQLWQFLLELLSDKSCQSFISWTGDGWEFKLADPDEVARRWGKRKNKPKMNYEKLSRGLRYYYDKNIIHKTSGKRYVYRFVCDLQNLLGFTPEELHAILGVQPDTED
Method in brief: as §1

[12] = target: T9, SPDEF (Homo sapiens, UniProt O95238 1-335)
T9 sequence: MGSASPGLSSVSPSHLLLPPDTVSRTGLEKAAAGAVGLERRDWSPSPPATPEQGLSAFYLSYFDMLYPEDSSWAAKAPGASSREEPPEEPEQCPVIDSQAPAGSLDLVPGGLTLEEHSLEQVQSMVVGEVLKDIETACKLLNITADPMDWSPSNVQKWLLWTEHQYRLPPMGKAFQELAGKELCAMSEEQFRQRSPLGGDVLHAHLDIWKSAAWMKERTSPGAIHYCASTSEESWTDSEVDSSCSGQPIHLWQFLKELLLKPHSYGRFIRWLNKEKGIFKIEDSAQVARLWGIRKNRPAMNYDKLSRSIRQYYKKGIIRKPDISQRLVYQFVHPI
Method in brief: as §1

[13] = target: T10, ETV7 (Homo sapiens, UniProt Q9Y603 1-341)
T10 sequence: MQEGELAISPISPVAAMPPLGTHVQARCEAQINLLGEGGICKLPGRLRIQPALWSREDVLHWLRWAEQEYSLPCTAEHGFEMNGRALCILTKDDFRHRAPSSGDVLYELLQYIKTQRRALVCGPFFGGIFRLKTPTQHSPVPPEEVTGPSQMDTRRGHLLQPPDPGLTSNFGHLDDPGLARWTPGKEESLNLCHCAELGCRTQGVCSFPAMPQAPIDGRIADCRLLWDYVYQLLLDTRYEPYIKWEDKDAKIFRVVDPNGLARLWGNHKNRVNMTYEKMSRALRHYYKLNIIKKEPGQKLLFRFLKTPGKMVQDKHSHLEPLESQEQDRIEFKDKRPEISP
Method in brief: as §1

[14] = target: T11, ELF5 (Homo sapiens, UniProt Q9UKW6-2 1-255)
T11 sequence: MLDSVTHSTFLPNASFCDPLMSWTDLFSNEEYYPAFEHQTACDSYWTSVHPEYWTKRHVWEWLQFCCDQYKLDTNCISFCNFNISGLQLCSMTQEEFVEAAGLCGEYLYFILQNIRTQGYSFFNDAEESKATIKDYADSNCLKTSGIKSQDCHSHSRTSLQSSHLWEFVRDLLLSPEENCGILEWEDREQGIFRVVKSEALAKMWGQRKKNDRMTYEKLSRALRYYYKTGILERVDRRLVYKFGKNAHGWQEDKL
Method in brief: as §1

[15] = target: T12, ETV3 (Homo sapiens, UniProt P41162-2 1-143)
T12 sequence: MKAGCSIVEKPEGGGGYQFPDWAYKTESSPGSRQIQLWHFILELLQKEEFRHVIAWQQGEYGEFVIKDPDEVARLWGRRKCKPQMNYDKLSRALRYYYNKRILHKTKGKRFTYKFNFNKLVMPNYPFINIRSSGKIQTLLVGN
Method in brief: as §1

[16] = target: ETV6 (Homo sapiens, UniProt P41212 1-452)
ETV6, sequence (P41212 whole entry): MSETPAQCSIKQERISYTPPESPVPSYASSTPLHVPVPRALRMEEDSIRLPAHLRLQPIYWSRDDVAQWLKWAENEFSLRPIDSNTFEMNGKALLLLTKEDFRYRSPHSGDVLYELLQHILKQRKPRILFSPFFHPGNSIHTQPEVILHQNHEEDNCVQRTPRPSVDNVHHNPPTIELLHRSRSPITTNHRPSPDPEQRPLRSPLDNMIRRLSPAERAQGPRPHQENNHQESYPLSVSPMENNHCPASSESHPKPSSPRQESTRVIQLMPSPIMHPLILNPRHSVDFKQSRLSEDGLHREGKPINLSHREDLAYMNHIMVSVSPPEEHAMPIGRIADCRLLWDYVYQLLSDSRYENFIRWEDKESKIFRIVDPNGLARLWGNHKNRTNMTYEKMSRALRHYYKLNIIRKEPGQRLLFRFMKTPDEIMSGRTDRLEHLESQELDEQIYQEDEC
Method in brief: as §1

Sequence	binding signal [1]	binding signal [2]	binding signal [3]	binding signal [4]	binding signal [5]	binding signal [6]	binding signal [7]	binding signal [8]	binding signal [9]	binding signal [10]	binding signal [11]	binding signal [12]	binding signal [13]	binding signal [14]	binding signal [15]	binding signal [16]
CAACAT	1.21 fold enrichment (6-mer frequency, TF over GST control)	1.21 fold enrichment (6-mer frequency, TF over GST control)	1.05 fold enrichment (6-mer frequency, TF over GST control)	1.19 fold enrichment (6-mer frequency, TF over GST control)	1.23 fold enrichment (6-mer frequency, TF over GST control)	1.19 fold enrichment (6-mer frequency, TF over GST control)	1.2 fold enrichment (6-mer frequency, TF over GST control)	1.13 fold enrichment (6-mer frequency, TF over GST control)	1.23 fold enrichment (6-mer frequency, TF over GST control)	1.2 fold enrichment (6-mer frequency, TF over GST control)	1.17 fold enrichment (6-mer frequency, TF over GST control)	1.17 fold enrichment (6-mer frequency, TF over GST control)	1.08 fold enrichment (6-mer frequency, TF over GST control)	1.16 fold enrichment (6-mer frequency, TF over GST control)	1.22 fold enrichment (6-mer frequency, TF over GST control)	1.09 fold enrichment (6-mer frequency, TF over GST control)
CCGCGC	1.11 fold enrichment (6-mer frequency, TF over GST control)	1.21 fold enrichment (6-mer frequency, TF over GST control)	1.41 fold enrichment (6-mer frequency, TF over GST control)	1.07 fold enrichment (6-mer frequency, TF over GST control)	1.35 fold enrichment (6-mer frequency, TF over GST control)	1.29 fold enrichment (6-mer frequency, TF over GST control)	1.01 fold enrichment (6-mer frequency, TF over GST control)	1.06 fold enrichment (6-mer frequency, TF over GST control)	1.23 fold enrichment (6-mer frequency, TF over GST control)	1.08 fold enrichment (6-mer frequency, TF over GST control)	1.21 fold enrichment (6-mer frequency, TF over GST control)	1.17 fold enrichment (6-mer frequency, TF over GST control)	1.06 fold enrichment (6-mer frequency, TF over GST control)	1.18 fold enrichment (6-mer frequency, TF over GST control)	1.19 fold enrichment (6-mer frequency, TF over GST control)	1.15 fold enrichment (6-mer frequency, TF over GST control)

Reference: PMC7862700, “An all-to-all approach to the identification of sequence-specific readers for epigenetic DNA modifications on cytosine”
